Shown is part of a subset that was picked to be rich in hits.
Mac1 fbg enh – CD11b/CD18-fibrinogen binding enhancement; P05107+P11215; K562 CD11b/CD18 adhesion to fibrinogen, ATPlite luminescence; activation, % at 10 µM; 93,000 tested, 0.07% active; AID 1499;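 active means 10 µM primary screen giving 50% or more activity, confirmed by 40% or more on retest at that dose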
Ecoli WT expand – E. coli BW25113 growth inhibition, expanded screen | OD600 absorbance | growth inhibition, % at 100 µM | 98,000 tested, 0.15% active | AID 710;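 active means growth inhibition above about 50% at one test dose, limit read from the data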;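 further: growth measured after 20 h incubation at 37 °C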
CD11b adhes inh – CD11b/CD18-fibrinogen binding inhibition | P05107+P11215 | 93,000 tested, 0.54% active | K562 CD11b/CD18 adhesion to fibrinogen, ATPlite luminescence; Mn2+ added to activate the integrin | inhibition, % at 10 µM;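 active means primary inhibition of 50% or more at 10 µM, then 40% or more on retest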
Cav32 inh – human Cav3.2 channel inhibition, primary screen | O95180 | 100,000 tested, 4% active | B-score at 10 µM | Cav3.2-expressing cells, Fluo-4 calcium fluorescence FDSS; active compounds read low;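 active means single-dose well whose peak fluorescence ratio is a statistical outlier from its plate by either plate-standardised score or position-corrected B-score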
* marks the source's active call; other numbers are inactive results; . = not tested or not shown.

SMILES	Mac1 fbg enh	Ecoli WT expand	CD11b adhes inh	Cav32 inh
COC(=O)CSc1nc(C)cc(Oc2ccccc2)n1	8	4	-10	0.4
CC(C)CC(c1nnnn1C(C)C)N1CCN(c2cccc(Cl)c2)CC1 (centres undefined)	-6	-5	18	-3.5*
COc1ccc(C(=O)CSc2nnc(-c3ccccn3)n2Cc2ccco2)cc1	-8	-4	-8	-1.7
CC[n+]1c(/C=C/C=C/N(C(C)=O)c2ccccc2)sc2ccccc21	.	5	.	-4.6*
CC(C)Sc1oc(-c2ccco2)nc1S(=O)(=O)c1ccc(F)cc1	.	4	.	-5.3*
COc1ccc(C2NC(=O)NC(c3ccccc3)=C2c2nc3ccccc3s2)cc1 (centres undefined)	-2	-22	18	-5.8*
CCOc1ccc(-n2c(Cc3ccccc3)nnc2SCc2c(C)noc2C)cc1	3	8	11	-4.3*
O=C(CCSc1nc(-c2ccco2)cc(C(F)(F)F)n1)NCc1cccs1	.	.	.	-1.7
COc1ccccc1N1CCN(C(=O)c2ccc([N+](=O)[O-])s2)CC1	2	.	1	.
Cc1ccc(N(CC(=O)N2CCc3ccccc32)C2=NC(=O)CS2)cc1	1	8	5	-4.3*
CCc1ccc(Nc2nnc(SC3CCOC3=O)s2)cc1 (centres undefined)	0	.	-4	.
O=C(Cn1c(-c2cscn2)nc2ccccc21)Nc1cc(F)ccc1F	.	-9	.	-0.095
O=C(c1ccccc1)c1nc2ccccc2n(CCCn2c(=O)c(C(=O)c3ccccc3)nc3ccccc32)c1=O	132*	-15	-10	-0.87
Cc1ccc(S(=O)(=O)NC(CN2CCOCC2)=NCCNS(=O)(=O)c2ccccc2)cc1	-1	-1	-10	-0.016
CCCC(=Nc1ccc(N)cc1)C1=C(O)C(C(=O)OC)C(C)(C)CC1=O (centres undefined)	-3	6	-4	-5.1*
CCOC(=O)c1cccc(NC(=O)CN(c2ccc(OC)cc2)S(=O)(=O)c2c(C)noc2C)c1	0	-13	0	-4.9*
COc1ccc(Cc2c(N)nc(N)nc2N)cc1	.	15	.	0.0048
Cc1nc(C)c(CCNC(=O)c2ccccc2Br)s1	1	.	11	.
CC1(C)CC(=O)C=C(c2ccc3[nH]ccc3c2)C1	.	.	.	0.73
CCNc1nc(NCC)nc(N(C)N)n1	.	2	.	-0.0063
Cc1cccc(OCCC(=O)N(C)CC(=O)Nc2cccc3ccccc23)c1	3	.	12	.
CCCC(=O)NC(=S)Nc1cccc(Cl)c1N1CCCCC1	-2	2	30	-5*
CCCCN(CCCC)C(=O)c1ccccc1NC(=O)CN1C(=O)c2ccccc2C1=O	2	3	-19	-3.1
COc1ccc(CNS(=O)(=O)c2cccc(S(=O)(=O)N3CCOCC3)c2)cc1	-1	-1	-3	-4.4*
O=C(NCC1CCCO1)c1ccccc1 (centres undefined)	1	-1	19	-0.42
SMILES	Mac1 fbg enh	Ecoli WT expand	CD11b adhes inh	Cav32 inh
O=C(C[n+]1cc2ccccc2c2ccccc21)c1ccccc1	-3	11	-5	-0.16
Cc1ccc2[nH]c(=O)c(CN(CCO)C(=O)N(C)C)cc2c1	.	.	.	-0.64
O=C1c2ccccc2NC(c2c(Cl)cccc2Cl)N1Cc1ccccc1 (centres undefined)	-1	-22	5	-11*
CC1CCCC(NC(=O)COC(=O)c2cc(S(=O)(=O)N3CCCCC3)ccc2N2CCOCC2)C1C (centres undefined)	-2	6	1	-1.1
COc1ccc(S(=O)(=O)N=C2C=C(C)C(=O)C(C)=C2)cc1	10	10	89*	0.94
OCCNc1ncnc2c1c(-c1ccccc1)c(-c1ccccc1)n2Cc1ccco1	0	-5	5	-5*
CC(C)(C)OC(=O)NCCc1nnc(SCc2ccc(Cl)cc2Cl)o1	.	-5	.	-5.2*
COc1ccc(NC(=S)NC(NC(C)=O)C(Cl)(Cl)Cl)c([N+](=O)[O-])c1 (centres undefined)	3	.	1	.
Cc1ccc(C(=O)OCC(=O)N2CCc3ccccc32)cc1	.	-3	.	-0.54
CCOC(=O)N=S(=O)(Oc1ccc([N+](=O)[O-])cc1)c1ccc(Cl)cc1 (centres undefined)	.	.	.	-4.2*
CCn1c2ccccc2c2cc(/C=N/NC(=O)c3cccc(C)c3)ccc21	3	-8	-1	-4.2*
NC(=O)CC(NC(=O)Cc1cccc2ccccc12)c1ccc(NCCc2ccccc2F)c([N+](=O)[O-])c1 (centres undefined)	.	.	.	-0.069
CCN(CC)S(=O)(=O)c1cccc(-c2nnc(SCCCC(=O)c3ccc(F)cc3)o2)c1	-2	-17	13	-4.7*
COc1cccc(OC)c1C(=O)NC(=S)Nc1cc(-c2nc3ccccc3[nH]2)ccc1Cl	45	.	7	.
CC1(c2nnc(-c3ccc(Cl)cc3)o2)CC(c2cccnc2)=NO1 (centres undefined)	.	.	.	0.39

Screening data as filed in PubChem.
